Compound activity deposited in PubChem BioAssay by several laboratories.
Keap1-Nrf2 PPI: Keap1-Nrf2 (human) interaction inhibition; Keap1 Kelch-Nrf2 peptide fluorescence polarization, 1536-well; inhibition, % at 9.4 µM; 0.15% of 340,000 active; AID 504523; Q14145; in the data active = inhibition above about 12%;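 also: human Keap1 Kelch domain with fluorescein labeled Nrf2 9mer peptide probe; 0% = neutral control wells and 100% = peptide positive control; higher means more block of Keap1 binding to Nrf2 peptide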
Target sequence (Q14145 whole entry, looked up, the tested form may be a part): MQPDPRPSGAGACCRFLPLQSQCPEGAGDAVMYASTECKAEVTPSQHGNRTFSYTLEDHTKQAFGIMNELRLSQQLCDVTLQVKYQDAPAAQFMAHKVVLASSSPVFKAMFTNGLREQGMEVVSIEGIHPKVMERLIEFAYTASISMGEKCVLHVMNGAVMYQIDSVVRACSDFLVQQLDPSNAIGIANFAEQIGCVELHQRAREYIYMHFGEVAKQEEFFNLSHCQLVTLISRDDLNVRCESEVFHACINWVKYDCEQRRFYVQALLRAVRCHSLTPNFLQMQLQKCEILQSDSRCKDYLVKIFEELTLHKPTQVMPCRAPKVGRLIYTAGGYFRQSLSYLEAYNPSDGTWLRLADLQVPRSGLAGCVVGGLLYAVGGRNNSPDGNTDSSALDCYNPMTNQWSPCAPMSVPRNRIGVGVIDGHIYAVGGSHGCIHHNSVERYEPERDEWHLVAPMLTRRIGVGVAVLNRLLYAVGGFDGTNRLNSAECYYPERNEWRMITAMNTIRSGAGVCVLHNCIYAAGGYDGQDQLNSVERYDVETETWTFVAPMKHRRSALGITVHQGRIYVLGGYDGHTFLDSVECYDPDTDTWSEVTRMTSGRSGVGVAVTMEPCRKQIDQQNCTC
ZTA DNA inh: ZTA (EBV) inhibition in EBNA-1 counter-screen | ZTA-DNA binding, fluorescence polarization | inhibition, % at 11 µM | 0.15% of 320,000 active | AID 2234; in the data active = inhibition above about 33%
C-LANA FP: blocks KSHV LANA C-terminal domain binding to DNA; 0.078% of 340,000 active; MBP-C-LANA/FAM-LBS DNA binding, fluorescence polarization; AID 504423; inhibition, % at 9 µM;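 active = highest replicate inhibition at or above 60% at 9 µM, even if other replicates fall short; inactive = all replicates below 60% inhibition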;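 also: 0% = neutral control wells and 100% = 4 µM acridine orange control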
E coli Lon inh: inhibits E. coli Lon protease; 0.42% of 360,000 active; purified E. coli Lon protease, fluorescence polarization; inhibition, % at 7.94 µM; P0A9M0; AID 602123; in the data active = inhibition above about 13%, passing the limit was not always enough;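 also: 0% = enzyme with probe and DMSO and 100% = no enzyme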
EBNA-1 inhibitor: blocks EBNA-1 binding to DNA; EBNA-1 DNA binding, fluorescence polarization; 0.34% of 300,000 active; inhibition, % at 14.8 µM; AID 1950; in the data active = inhibition above about 28%
EBNA-1 confirm: EBNA-1 (EBV) inhibition, confirmation; shares compounds with EBNA-1 inhibitor; Recombinant EBNA-1 DBD, Cy5-DNA fluorescence polarization; inhibition, % at 14.8 µM; 35% of 830 active;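 active = mean inhibition across replicates above a set limit taken from the earlier primary screen, cut at about 28% in these data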;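 also: plate controls were EBNA-1 protein with DMSO for no effect and wells lacking EBNA-1 for full effect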
ZTA counter trip: ZTA (EBV) inhibition, triplicate counter-screen; AID 2328; Zta-ZRE DNA binding, Cy5 fluorescence polarization; inhibition, % at 11.1 µM; 830 tested, under 10 active; shares compounds with EBNA-1 inhibitor;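 active = mean inhibition over triplicates above a set limit taken from the primary EBNA-1 screen, cut at about 37% in these data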;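 also: purified full length Zta protein with Cy5 labeled ZRE DNA probe; 0% = Zta with DMSO and 100% = wells lacking Zta protein; inhibitors lower polarization by freeing the labeled DNA probe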
ZTA inh confirm: EBV ZTA DNA binding inhibition, confirmation. shares compounds with ZTA DNA inh. Zta-ZRE DNA binding, fluorescence polarization. inhibition, % at 11.1 µM. 30% of 320 active. AID 2361;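 active = mean inhibition across triplicate runs above the hit threshold derived for the original primary screen, cut at about 33% in these data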;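 also: 0% = Zta with DMSO and 100% = wells lacking Zta protein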
EBNA1 counter: EBNA-1 DNA binding inhibition, counter-screen for ZTA. shares compounds with ZTA DNA inh. fluorescence polarization. inhibition, % at 14.8 µM. 320 tested, under 10 active. AID 2362; call rule not given here
Keap1 Kelch bind: Keap1 (human) Kelch domain binding; shares compounds with Keap1-Nrf2 PPI; Keap1 Kelch thermal shift, delta Tm; hits give high values; max delta Tm, degrees C; 8% of 400 active; AID 651823; in the data active = max delta Tm above about 0.48 degrees C
eLon confirm: confirmation of E. coli Lon protease inhibitors; shares compounds with E coli Lon inh; purified E. coli Lon, fluorescence polarization; inhibition, % at 7.94 µM; 31% of 1,400 active; in the data active = inhibition above about 16%;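 also: 0% = enzyme with probe and DMSO and 100% = no enzyme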
Active calls of the source: *; . = no result shown; + = active, no number; ! = not confirmed by another sample. A selection: hits, their analogues and other compounds. The true share with any hit is near 0.85%.

SMILES | Keap1-Nrf2 PPI | ZTA DNA inh | C-LANA FP | E coli Lon inh | EBNA-1 inhibitor | others
Cc1nn(Cc2ccccc2)c(Cl)c1C(=O)OCC(=O)Nc1cccc2ccccc12 | -1.1 | 5.8 | -0.2 | -9.1 | 61.0* | EBNA-1 confirm=15.3;ZTA counter trip=-6.0
CCN(CC)C(=O)c1ccc2c(c1)C1C(Cl)C(Sc3ccccc3[N+](=O)[O-])CC1C(C(=O)O)N2 (stereo not given) | 5.2 | 54.5* | 25.1 | 4.4 | 16.6 | ZTA inh confirm=39.4*;EBNA1 counter=8.0
COC1C(OC(=O)c2ccc(C)[nH]2)C(O)C(Oc2ccc3c(O)c(NC(=O)c4ccc(O)c(CC=C(C)C)c4)c(=O)oc3c2Cl)OC1(C)C (stereo not given) | -7.4 | -0.8 | -1.0 | 6.2 | 13.7
CCc1ccc(NC(=O)C(C)OC(=O)c2c(C)nn(Cc3ccccc3)c2Cl)cc1 (stereo not given) | -3.0 | 8.1 | -1.3 | 0.4 | 2.7
Cc1nonc1OCCNc1ccc([N+](=O)[O-])c2cccnc12 | -0.3 | -9.3 | 0.0 | -17.7 | -0.6
COc1ccc(C(c2nnnn2C2CCCCC2)N2CCC3(CC2)C(=O)NCN3c2ccccc2)cc1 (stereo not given) | . | . | . | -0.8 | .
O=C1NC(=O)N(c2ccccc2)C(=O)/C1=C\c1ccc([N+](=O)[O-])o1 | . | 41.5* | . | . | -1.8
C=CCn1c(O)c(C=Nc2ccc(N(CC)CC)cc2)c(=O)[nH]c1=O | 1.8 | 45.1* | 4.5 | -10.6 | 6.7 | ZTA inh confirm=1.0;EBNA1 counter=-7.1
CCOC(=O)[C@]12Cc3ccccc3[C@H]1N(CCC(=O)OC)C(=O)c1cc(OC)ccc12 | . | . | . | 7.3 | .
COC1=CC2[C@@H]3Cc4ccc(OC)c(O)c4[C@]2(CCN3C)CC1=O (stereo not given in full) | 1.4 | . | 1.8 | -14.4 | .
Nc1ccc2nonc2c1[N+](=O)[O-] | 52.2* | -13.1 | 80.3* | 193.5* | -1.9 | Keap1 Kelch bind=-0.08;eLon confirm=+
C=CCn1c(O)c(C(CC)=Nc2ccc3c(c2)CCC3)c(=O)[nH]c1=O | 4.2 | -10.0 | 1.5 | 1.5 | -7.7
CN1C(=O)NC(=O)/C(=C/c2ccc([N+](=O)[O-])o2)C1=O | . | 16.5 | . | . | -0.9
Cc1ccccc1-n1c(O)c(C=Nc2ccc(N(C)C)cc2)c(=O)[nH]c1=O | -0.8 | 172.1* | -0.3 | -5.7 | 42.8*
O=C(CCN1CCCCC1)Nc1ccc(Br)cc1C(=O)c1ccccc1 | -0.2 | -8.0 | 0.5 | -9.2 | -4.0
Cc1cc(/C=C2\C(=O)NC(=O)N(c3ccc(F)cc3)C2=O)c(C)n1-c1cccc(C(=O)O)c1 | -0.3 | 3.1 | 2.3 | -20.7 | -0.4
Cc1ccccc1N1C(=O)/C(=C/c2ccco2)C(=O)NC1=S | . | 69.0* | . | . | 109.9*
Cc1nn(Cc2ccccc2)c(Cl)c1C(=O)OC(C)C(=O)Nc1ccc(F)cc1Cl (stereo not given) | 2.1 | -5.3 | -0.5 | 1.7 | 121.6* | EBNA-1 confirm=129.1*;ZTA counter trip=-10.5
Cc1cc(/C=C2\C(=O)NC(=O)N(c3ccccc3F)C2=O)c(C)n1-c1cc(C(=O)O)cc(C(=O)O)c1 | -3.0 | 33.0* | 22.8 | -36.9 | -1.9 | ZTA inh confirm=60.4*;EBNA1 counter=3.5
O=c1[nH]c(=S)n(-c2ccccc2F)c(O)c1C=Nc1ccc(N2CCOCC2)cc1 | -3.7 | 44.6* | 3.2 | -17.7 | 12.9
COCc1cc(OC(=O)N(C)C)nc(-c2ccccc2)n1 | -1.7 | 6.8 | 1.9 | -1.3 | 4.8
OCC[n+]1c2ccccc2nc2ccc(N3CCOCC3)cc21 | . | 115.0* | . | -0.2 | 84.4*
CCOC(=O)c1cc2c(cn1)[C@H](CCO)NC2 | 0.4 | . | 0.0 | 3.2 | .
Cc1ccc2c(c1Cl)NC(C(=O)O)C1CC(Sc3ccccc3[N+](=O)[O-])C(Cl)C21 (stereo not given) | 1.4 | -4.8 | 3.1 | 11.1 | -1.7
CC(C(=O)Nc1ccc(Br)cc1C(=O)c1ccccc1)N1CCCCC1 (stereo not given) | -0.5 | 2.4 | -0.6 | 24.4* | -2.5
SMILES | Keap1-Nrf2 PPI | ZTA DNA inh | C-LANA FP | E coli Lon inh | EBNA-1 inhibitor | others
C[C@]12CCC3C(CC[C@H]4C[C@H](O)CC[C@]34C)C1C[C@@H](CCCCl)[C@@H]2O (stereo not given in full) | . | . | . | -1.4 | .
CN(C)[C@@H]1C(=O)C(C(N)=O)=C(O)[C@@]2(O)C(=O)C3=C(O)c4c(O)cccc4[C@@](C)(O)C3[C@H](O)C12 (stereo not given in full) | -7.0 | 13.5 | 72.3*! | 70.6 | 13.5
COc1ccc2c(c1)c(C(=O)C(C)N1CCCCC1)c(C)n2C (stereo not given) | -1.7 | -4.2 | 1.4 | -9.7 | -20.0
CN(C)C1C(=O)C(C(N)=O)=C(O)C2(O)C(=O)C3=C(O)c4c(O)cccc4C(C)(O)C3CC12 (stereo not given) | -4.0 | -3.6 | 10.3 | 7.3 | 3.3
C[C@H]1[C@@H](c2ccccc2)O[C@@H](c2ccccc2Br)N1C | 3.3 | -19.3 | 0.2 | -6.2 | 1.0
C=CCn1c(O)c(C(CC)=Nc2ccc(N(C)C)cc2)c(=O)[nH]c1=O | -3.9 | 137.6* | -1.8 | 9.2 | 126.8*
Cn1ncnc2c(=O)n(C)c(=O)nc1-2 | -18.6 | 59.0* | 10.9 | -1.6 | 1.1 | ZTA inh confirm=72.0*;EBNA1 counter=-10.8
COc1ccc(CCn2c(O)c(C=Nc3ccc(NC(C)=O)cc3)c(=O)[nH]c2=O)cc1OC | -5.9 | 60.0* | 4.0 | -18.0 | 9.5 | ZTA inh confirm=47.5*;EBNA1 counter=38.2*
O=c1cc(C(F)(F)F)c2cc3c4c(c2o1)CCCN4CCC3 | 13.6* | 2.1 | 19.3 | + | 2.4 | Keap1 Kelch bind=-0.05;eLon confirm=167.0*
CCN(CC)c1ccc(N=Cc2c(O)n(-c3ccc(OC)cc3)c(=O)[nH]c2=O)cc1 | -1.1 | 36.4* | 2.6 | -17.5 | -5.9 | ZTA inh confirm=-5.2;EBNA1 counter=-10.8
CCOC(=O)[C@]12Cc3cc(Cl)ccc3[C@H]1N(C1CCCCC1)C(=O)c1ccccc12 | . | . | . | -8.3 | .
CCN(CC)c1ccc(N=Cc2c(O)n(-c3ccc(Cl)cc3)c(=O)[nH]c2=O)cc1 | 0.8 | -8.6 | -1.2 | -3.3 | -3.8
CCN1C(=O)NC(=O)/C(=C\c2cn(CC(=O)N3CCCCC3)c3ccccc23)C1=O | 20.6* | 3.2 | 36.6 | -33.0 | -2.0 | Keap1 Kelch bind=-0.11
